Assay outcomes (PubChem)
Rows were chosen to be rich in hits. Some 4.6% of all compounds tested hit in one or more screens of this group.
D1 PAM: enhances dopamine response at the human D1 receptor; P21728; HEK293 TREx D1 cells, calcium flux, dopamine EC20 potentiation; potentiation, % at 10 µM; 360,000 tested, 0.036% active; in the data active means potentiation above about 30%; further: 0% is about no effect
Target sequence (P21728 whole entry, looked up): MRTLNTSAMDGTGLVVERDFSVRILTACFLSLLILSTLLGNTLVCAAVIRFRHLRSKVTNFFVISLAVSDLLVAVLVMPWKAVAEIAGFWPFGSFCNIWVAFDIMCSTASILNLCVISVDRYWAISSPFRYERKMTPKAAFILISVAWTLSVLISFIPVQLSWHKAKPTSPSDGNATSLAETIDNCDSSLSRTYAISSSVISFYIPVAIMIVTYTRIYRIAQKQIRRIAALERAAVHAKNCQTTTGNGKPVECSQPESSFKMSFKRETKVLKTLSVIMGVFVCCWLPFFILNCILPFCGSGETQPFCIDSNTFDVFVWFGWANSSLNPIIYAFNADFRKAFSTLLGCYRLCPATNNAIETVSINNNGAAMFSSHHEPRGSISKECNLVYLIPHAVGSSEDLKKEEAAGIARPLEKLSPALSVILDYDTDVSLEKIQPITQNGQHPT
TRHR enhancer: allosteric enhancers of human TRH receptor; P34981; TRHR cells, fluo-8 calcium fluorescence, EC20 TRH enhancement; enhancement, % at 2 µM; 360,000 tested, 0.66% active; AID 493056; in the data active means enhancement above about 30%; further: 0% is about no effect
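Enhancer read-out: after compound pinning and an initial kinetic agonist-mode read, an EC20 of TRH (10 nM final) was injected and fluo-8 calcium signal (Ex 480/Em 530) followed at 1 s/cycle for 100 cycles in TRHR-expressing cells.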
TRHR agonist: activates the human TRH receptor; P34981; TRHR cells, calcium flux fluo-8, FDSS agonist mode; activation, % at 2 µM; 360,000 tested, 0.18% active; further: 0% is about no effect
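In this calcium-flux screen, cells bearing human TRHR are dye-loaded with fluo-8, baselined for 10 cycles, then exposed to library compounds; positive kinetic calcium responses during the agonist phase mark hits, with TRH as control.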
D1 antag: human D1 dopamine receptor antagonism | AID 504652 | HEK293 TREx D1 cells, calcium flux, dopamine EC80; active compounds read low | 360,000 tested, 3.2% active | P21728 | activity change, negative = inhibition, % at 10 µM; in the data active means activity change below about -30%; further: on the % scale 0 is the no-effect control and ±100 the full control effect
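Tetracycline-induced HEK293 T-REx cells with force-coupled D1 receptor were loaded with a no-wash calcium dye. Compound was added after a 10 s baseline and read kinetically for 180 s; EC80 dopamine was then added and calcium flux followed another 180 s.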
D1 agonist: human D1 receptor agonism; 360,000 tested, 1% active; activation, % at 2 µM; P21728; HEK293 T-REx D1 cells, calcium flux, agonist mode; further: 0% is about no effect
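Agonism was scored from calcium flux recorded over 180 s (1 read/s) after pintool compound addition, following a 10-cycle baseline. Cells were inducible force-coupled HEK293 TREx D1, plated overnight at 30 C and loaded with no-wash calcium dye.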
An asterisk follows results filed as active. Unless noted, no stated cut-off is given here; in the data, active means activation above about 30%; inactive means the rest.

SMILES | D1 PAM | TRHR enhancer | TRHR agonist | D1 antag | D1 agonist
Cc1ccc(NC(=O)c2oc3ccc(S(=O)(=O)N4CCCCC4)cc3c2C)cc1C | -1 | -3 | 0 | -31* | -2
CCCN1C2CCCC1CC(NC(=O)c1ccc(C(C)(C)C)cc1)C2 (configuration not stated) | 4 | 8 | 0 | 10 | 8
CCOc1ccccc1NC(=O)C(C)Sc1nc2c(c(=O)[nH]1)CCCC2 (configuration not stated) | -1 | -2 | 0 | 13 | 0
CC(=O)c1cccc(OCCN2C(=O)NC(C)(C)C2=O)c1 | 1 | -6 | 0 | -30* | 0
CC1(C)NC(=O)N(CC(O)COc2cc3ccccc3cc2C(=O)N2CCCCC2)C1=O (configuration not stated) | 2 | -1 | 0 | 16 | 0
O=S(=O)(c1ccc(F)cc1)N1CCN(S(=O)(=O)c2cccs2)CC1 | -6 | 0 | 1 | 3 | 2
Cc1ccc2cc(CCNC(=O)c3cccs3)c(=O)[nH]c2c1C | -4 | -2 | 0 | -31* | -3
CC(=O)OC1COC(OC2C(O)C(C)OC(OC3C(OC4CCC5(C)C(CCC6(C)C5CC=C5C7CC(C)(C)CCC7(C(=O)O)CCC56C)C4(C)CO)OCC(O)C3O)C2O)C(O)C1OC(C)=O (configuration not stated) | 26 | -10 | 16 | 187 | 323*
Cc1ccc(OCC(=O)Nc2ccncc2)cc1 | -1 | -6 | 0 | -7 | 4
COc1ccc(C2C(C(=O)N3CCN(c4ccccc4)CC3)c3ccccc3C(=O)N2C)cc1 (configuration not stated) | -7 | -7 | 0 | -41* | -2
O=[N+]([O-])c1ccc(C(O)C23CN4CN(CN(C4)C2)C3)cc1 (configuration not stated) | 1 | 40* | 0 | -2 | 6
CC(C)(O)C#Cc1ccc(CN2CCN(Cc3ccsc3)C(CCO)C2)s1 (configuration not stated) | -1 | -5 | 2 | -5 | 1
CCOC(=O)c1[nH]c2ccccc2c1NC(=O)c1ccc(OC)c(OC)c1 | 1 | 11 | 0 | -1 | 3
CNc1nc(Nc2ccc(C(C)=O)cc2)nc(OC(C(F)(F)F)C(F)(F)F)n1 | -7 | 3 | 1 | -31* | 11
COc1cccc(/C=N/NC(=O)CN2C(=O)NC3NC(=O)NC32)c1 (configuration not stated) | -2 | 5 | 2 | 0 | 3
COc1ccc(N2CCN(C(=O)c3cc4c(-c5ccccc5F)nn(C)c4s3)CC2)cc1 | 4 | -3 | 0 | -4 | -1
CCN1CCN(C(c2ccc(OC)cc2)c2c(O)cc(C)n(CCOC)c2=O)CC1 (configuration not stated) | 3 | -4 | 0 | -7 | 0
NCCSc1c(-c2ccccc2)[nH]c2ccccc12 | -3 | 0 | -3 | -37* | 11
Cc1ccccc1OC(C)C(=O)N1CCC(Cc2ccccc2)CC1 (configuration not stated) | -2 | -5 | 0 | -47* | 13
COc1ccc2[nH]cc(CCNC(=O)Cc3ccc(Br)cc3)c2c1 | 3 | 3 | -1 | 7 | 6
CN(c1ccc(C(=O)NCCSCc2ccc(Cl)cc2)cc1)S(=O)(=O)c1ccccc1 | 5 | 5 | -1 | -19 | 39*
O=C1c2ccccc2C(=O)N1CC(O)COc1ccc(Cl)cc1 (configuration not stated) | -10 | 10 | -1 | -31* | 0
Cc1cccc(C)c1OCCCCc1c(C)n[nH]c1C | -7 | 10 | -1 | 2 | 0
CCCCNC(=O)c1sc2ncccc2c1-n1cccc1 | -2 | 4 | 0 | -3 | 0
COc1ccccc1CCNC(=O)c1ccc(-c2nc(CSc3ccc(C)cc3)c(C)o2)cc1 | -2 | 3 | 3 | -5 | 10
SMILES | D1 PAM | TRHR enhancer | TRHR agonist | D1 antag | D1 agonist
CC1(CC(=O)N/N=C/c2ccc(OCc3ccc(Cl)cc3Cl)cc2)OCCCO1 | -8 | -6 | 0 | -31* | 4
Cc1ccc(NC(=O)NC2CCCCCCC2)cc1 | -11 | -3 | 0 | -32* | 1
O=C(Nc1ccc(S(=O)(=O)Nc2nccs2)cc1)c1cccc(F)c1 | -3 | 2 | 1 | -47* | 6
CCN(CC)c1ccc(NC(=O)CN(C)Cc2cccs2)cc1 | -1 | -9 | -1 | -7 | -1
CC(C)c1c(C(=O)N/N=C/c2ccc(C(F)(F)F)cc2)nnn1-c1nonc1N | 9 | 1 | -1 | 8 | 253*
CCOC(=O)C1=NN(C(=O)c2cccc(Br)c2)C(O)(C(C)(C)C)C1 (configuration not stated) | -10 | -8 | 22 | -9 | 51*
CCCCn1c(NCc2ccccc2NS(=O)(=O)c2ccc(C)cc2)nc2ccccc21 | -13 | -4 | 1 | -32* | 4
N#Cc1c(C(F)(F)F)cc(-c2ccc(Cl)c(Cl)c2)nc1SCCN1CCOCC1 | -8 | -8 | 1 | -5 | 4
CCc1nnc2c(Nc3ccc(N(CC)CC)cc3C)nc3ccccc3n12 | 5 | 1 | 1 | 1 | 8
CCOC(=O)c1c(C)oc2nc(C)nc(NCc3ccccc3OCC)c12 | 8 | 43* | -1 | 4 | 2
CCOc1cc(CNC2CCCC2)c(Cl)cc1OCC(=O)Nc1ccccc1 | -5 | 1 | 2 | -5 | 12
CC(C)NC(=O)CN1C(=O)c2ccccc2S1(=O)=O | -2 | -2 | 0 | -10 | 2
COc1cc(O)c(C(CC(=O)N2CCCCC2)c2cc(OC)c(OC)c(OC)c2)c(OC)c1 (configuration not stated) | -3 | -1 | 0 | -10 | 7
CC(=O)Nc1ccc(S(=O)(=O)N2CCC(C(=O)NCCC(=O)Nc3nccs3)CC2)cc1 | -4 | 3 | 0 | -5 | 2
O=C(CCN=C1NS(=O)(=O)c2ccccc21)OCC(=O)c1ccc(F)cc1 | -6 | 4 | 0 | -13 | 4
CN(C)CCNc1nc2sc3c(c2c(=O)n1CCc1ccccc1)CCCCC3 | 0 | 2 | 8 | -35* | 106*
CC(Oc1ccc(Br)cc1)C(=O)NNC(=O)CCN1CCN(c2ccccc2)CC1 (configuration not stated) | -10 | -2 | -1 | -21 | 1
Cc1cc(NC(=O)c2ccc(NC(=O)CCS(=O)(=O)c3cccs3)cc2)ccc1Br | -2 | 1 | 1 | -38* | 7
O=C(Nc1ccccc1)Nc1cc(OCC(F)(F)F)cc(OCC(F)(F)F)c1 | -10 | -13 | 1 | -33* | 22
CC(C)CN(CC(C)C)S(=O)(=O)c1ccc(C(=O)Nc2sc3c(c2C(N)=O)CCN(C(C)C)C3)cc1 | -2 | 9 | 18 | 28 | 54*
